The values that follow come from ChEMBL document CHEMBL1961873, “Compounds: GSK PKIS; Assays: Nanosyn kinase panel” (2012).

The target in experiment [1] is Serine/threonine-protein kinase PAK 6 (Homo sapiens) (UniProt Q9NQU5). To be noted: at 1 µM.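 Further: values are mean percent inhibition of PAK6 kinase.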
The subject of experiment [2] is Tyrosine-protein kinase ABL1 (Homo sapiens), P00519 [E255K]. To be noted: at 0.1 µM.
Experiment [3] shares this test system. To be noted: at 1 µM.
The subject of experiment [4] is Tyrosine-protein kinase ABL1 (Homo sapiens), P00519 [H396P]. To be noted: at 0.1 µM.
Experiment [5] has the same test system. The following applies: at 1 µM.
Experiment [6] concerns Tyrosine-protein kinase ABL1 (Homo sapiens), P00519 [M351T]. To be noted: at 0.1 µM.
Experiment [7] has the same test system. The following applies: at 1 µM.
Experiment [8] relates to Tyrosine-protein kinase ABL1 (Homo sapiens), P00519 [Q252H]. The following applies: at 0.1 µM.
For experiment [9] the test system is unchanged. The following applies: at 1 µM.
The test system of experiment [10] is Tyrosine-protein kinase ABL1 (Homo sapiens), P00519 [T315I]. The following applies: at 0.1 µM.

The structures appear in SMILES notation.

Serine/threonine-protein kinase PAK 6 (Homo sapiens), sequence (Q9NQU5 whole entry, looked up): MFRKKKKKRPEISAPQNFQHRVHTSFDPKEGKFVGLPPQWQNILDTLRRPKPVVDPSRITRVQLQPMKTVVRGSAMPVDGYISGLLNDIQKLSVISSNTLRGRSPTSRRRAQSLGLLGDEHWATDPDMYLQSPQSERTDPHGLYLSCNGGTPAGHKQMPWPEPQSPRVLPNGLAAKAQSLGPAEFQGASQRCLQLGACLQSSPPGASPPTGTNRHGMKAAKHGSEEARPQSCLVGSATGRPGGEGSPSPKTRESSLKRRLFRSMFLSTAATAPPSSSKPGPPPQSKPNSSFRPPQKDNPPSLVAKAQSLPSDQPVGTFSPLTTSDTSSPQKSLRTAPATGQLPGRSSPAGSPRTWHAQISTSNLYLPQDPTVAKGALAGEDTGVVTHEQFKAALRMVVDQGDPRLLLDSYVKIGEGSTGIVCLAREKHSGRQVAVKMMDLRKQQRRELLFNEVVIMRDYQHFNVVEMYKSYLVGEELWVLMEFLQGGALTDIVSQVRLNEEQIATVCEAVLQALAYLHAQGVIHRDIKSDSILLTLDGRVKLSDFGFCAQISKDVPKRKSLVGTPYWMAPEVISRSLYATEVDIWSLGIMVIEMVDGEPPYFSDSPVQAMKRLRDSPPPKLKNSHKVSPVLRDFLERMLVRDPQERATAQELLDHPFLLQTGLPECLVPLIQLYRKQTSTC

For `COc1cc2c(cc1Nc1nc(N3CCc4ccccc43)c3cc[nH]c3n1)N(C(=O)CN(C)C)CC2`, the inhibition in [1] is -0.54%; in [2], 0.52%; in experiment [3], 1.73%; in [4], 0.54%; in [5], -0.96%; in experiment [6], 0.88%. Moreover, the inhibition in experiment [7] is -0.63%; in experiment [8], 1.56%; in [9], 2.24%; in experiment [10], 1.05%.
`COc1cc(C=NNc2ncnc3c2cnn3-c2ccccc2)ccc1O`: the inhibition was determined as 2.62% in experiment [1]; 24.9% in [2]; 77.9% in [3]; 40.3% in experiment [4]; 84.9% in [5]; 40.1% in [6]. Further, the inhibition in [7] was determined as 88.5%; in experiment [8], 50.5%; in [9], 88.7%; in experiment [10], 32%.
Turning to `CCn1c(-c2nonc2N)nc2c(C#CC(C)(C)O)nc(OC[C@@H](N)c3ccccc3)cc21`, the inhibition in [1] was 91.4%; in experiment [2], -1.82%; in experiment [3], 1.65%; in experiment [4], 0.8%; in experiment [5] it was -0.27%; in [6] it was 1.41%. Also, the inhibition was 0.68% in experiment [7], 0.61% in experiment [8], -0.28% in experiment [9] and 0.08% in experiment [10].
Regarding `COc1cc2ncn(-c3cc(OCc4ccccc4C(F)(F)F)c(C(N)=O)s3)c2cc1OC`, the inhibition was -0.46% in experiment [1]; 0.92% in experiment [2]; 13.5% in [3]; 5.99% in experiment [4]; 23% in experiment [5]; 3.68% in experiment [6]. For the same compound, the inhibition in experiment [7] stood at 19.2%; in experiment [8] it was 5.63%; in experiment [9], 21.9%; in [10], 3.84%.
In the case of `CCn1c(-c2nonc2N)nc2cncc(C(=O)N3CCNCC3)c21`, the inhibition in experiment [1] was 0.53%; in experiment [2], -1.75%; in experiment [3], 4.64%; in [4] it was 4.85%; in experiment [5], 4.82%; in experiment [6], -1.66%. Further, the inhibition in [7] was -0.43%; in experiment [8], 3.41%; in experiment [9], 4.95%; in [10], 1.64%.
In the case of `Cc1nnc(-c2ccc(C)c(-c3ccc(C(=O)Nc4cccc(C#N)c4)cc3)c2)o1`, the inhibition in experiment [1] is -7.37%; in experiment [2], 2%; in experiment [3], 4.21%; in experiment [4], -0.02%; in [5], 3.51%; in experiment [6], -0.06%. Also, the inhibition in experiment [7] stood at 2.91%; in [8], 3.04%; in experiment [9], 4.21%; in experiment [10], 1.53%.
As for `CC(=O)Nc1cccc(C#Cc2cncnc2Nc2ccc(OCc3cccc(F)c3)c(Cl)c2)n1`, the inhibition is 0.8% in experiment [1]; -0.61% in experiment [2]; -0.48% in [3]; 0.09% in experiment [4]; 1.6% in experiment [5]; 1.08% in experiment [6]. The inhibition in experiment [7] is 3.88%; in experiment [8], 0.29%; in experiment [9], 3.02%; in [10] it was 0.4%.
`COc1cccc(-n2ncc3c(N/N=C/c4cccc(F)c4)ncnc32)c1`: the inhibition in experiment [1] was -4.69%; in experiment [2], 40.5%; in experiment [3], 84.1%; in experiment [4] it was 51%; in [5], 87.6%; in experiment [6] it was 52.3%. Moreover, the inhibition was 88% in [7], 60.9% in experiment [8], 90.3% in [9] and 10.8% in experiment [10].
With `Cc1ccc(NC(=O)c2ccnc(N3CCCC3)c2)cc1-c1ccc(C(=O)NCC2CC2)cc1`, the inhibition was -7.72% in [1]; 1.9% in [2]; 5.48% in experiment [3]; 3% in [4]; 2.43% in experiment [5]; 0.54% in experiment [6]. Besides, the inhibition stood at 9.12% in experiment [7], 2.92% in experiment [8], 12.4% in experiment [9] and 0.94% in [10].
As to `CCn1c(-c2nonc2N)nc2c(N3CCCC3)nccc21`, the inhibition was 0.23% in [1]; -0.9% in [2]; -0.63% in [3]; 0.1% in [4]; -1.53% in [5]; 1.28% in experiment [6]. The inhibition in experiment [7] was -0.55%; in experiment [8], 1.69%; in experiment [9], -0.47%; in experiment [10], -0.16%.
Turning to `CCc1cccc(NC(=O)Nc2ccc(Oc3ccc4nc(NC(=O)OC)[nH]c4c3)cc2)c1`, the inhibition in experiment [1] stood at 1.29%; in [2] it was 6.09%; in [3] it was 14.3%; in [4], 34%; in [5] it was 51.8%; in experiment [6], 48.6%. For the same compound, the inhibition in [7] was determined as 57.9%; in [8], 48.4%; in experiment [9] it was 60.8%; in experiment [10] it was 40.6%.
Turning to `Nc1ncnc2occ(-c3ccc(NC(=O)Nc4cc(C(F)(F)F)cc(C(F)(F)F)c4)cc3)c12`, the inhibition in [1] amounted to 7.94%; in experiment [2], 3.79%; in experiment [3], 25.5%; in [4], 18.5%; in experiment [5] it was 68.1%; in experiment [6] it was 48.5%. In addition, the inhibition in experiment [7] is 80.9%; in [8] it was 45%; in [9] it was 75.5%; in experiment [10], 42.5%.
On to `Cc1cccc(-c2n[nH]cc2-c2ccc3ncccc3n2)n1`, for which the inhibition was -8.92% in experiment [1]; 4.1% in [2]; 29.4% in experiment [3]; 5.48% in experiment [4]; 35.5% in [5]; 2.99% in experiment [6]. Besides, the inhibition in experiment [7] is 35.3%; in experiment [8], 3.21%; in experiment [9] it was 29.6%; in [10] it was -0.61%.
As for `Nc1ncnc2occ(-c3ccc(NC(=O)Nc4cccc(C(F)(F)F)c4)cc3)c12`, the inhibition in experiment [1] is -2.37%; in experiment [2], 5.41%; in experiment [3] it was 38.8%; in [4] it was 25.3%; in experiment [5] it was 76.8%; in experiment [6] it was 54.5%. The inhibition is 85.1% in experiment [7], 54.2% in experiment [8], 81.6% in experiment [9] and 48.3% in [10].
With `NC(=O)c1ccc(-c2nc(-c3ccccn3)c(-c3ccc4c(c3)OCO4)[nH]2)cc1`, the inhibition in [1] is -5.81%; in experiment [2], 3.49%; in experiment [3] it was 4.45%; in [4] it was 1.34%; in experiment [5], 6.63%; in [6] it was 0.6%. Besides, the inhibition in experiment [7] was 3.86%; in [8], 0.7%; in experiment [9], 3.91%; in [10] it was 1.95%.
Regarding `COC(=O)Nc1nc2cc(Oc3ccc(NC(=O)Nc4cccc(C(=O)O)c4)cc3)ccc2[nH]1`, the inhibition in [1] is 4.26%; in experiment [2], -4.91%; in experiment [3] it was 3.52%; in experiment [4], 0.4%; in experiment [5], 9.38%; in [6], 3.52%. For the same compound, the inhibition was determined as 19.9% in experiment [7], 1.92% in experiment [8], 14.4% in [9] and 2.13% in experiment [10].
Take `CCn1c(-c2nonc2N)nc2cncc(C(=O)N3CC[C@H](N)C3)c21`: the inhibition in [1] was determined as 3.33%; in experiment [2], 3.58%; in experiment [3] it was 2.43%; in experiment [4], 5.83%; in experiment [5], 2.94%; in experiment [6] it was 2.2%. In addition, the inhibition was -0.9% in [7], 4.86% in experiment [8], 2.19% in experiment [9] and 2.09% in experiment [10].
In the case of `CCCN1CCC=C(c2ccc(Nc3nc(Nc4ccccc4C(N)=O)c4cc[nH]c4n3)c(C)c2)C1`, the inhibition in experiment [1] is -5.41%; in [2] it was -0.02%; in [3], 5.11%; in experiment [4], 2.87%; in experiment [5], 7.11%; in [6], 1.17%. In addition, the inhibition in experiment [7] amounted to 5.02%; in experiment [8], 3.91%; in experiment [9], 8.95%; in experiment [10], 1.37%.
For the compound `O=C(Nc1n[nH]c2nc(-c3ccco3)c(Br)cc12)C1CC1`, the inhibition in [1] was determined as 0.72%; in [2], 3.52%; in [3], 8.63%; in experiment [4] it was 5.52%; in experiment [5], 26.4%; in experiment [6], 4.18%. For the same compound, the inhibition is 29.8% in [7], 8.1% in experiment [8], 32.3% in [9] and 3.13% in [10].

In general, inhibition refers to the change of the read-out against control, counted positive when it falls.
